Compound activity: PubChem BioAssay, National Center for Advancing Translational Sciences (NCATS)
The list is not random: actives were taken first. Their share in the collection is about 21%.
IL1B secr inh: inflammasome signaling inhibition, IL-1 beta readout; actives 4.7% (n = 360,000); THP-1 LPS/ATP IL-1B secretion, AlphaLISA, 16 h; stronger effect = lower value; activity change, % at 57.5 µM; in the data active = activity change below about -50%; inconclusive = mostly about -30% to -49%; note: % is set by controls: 0 for no effect and ±100 for the full control effect
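THP-1 cells pretreated 1 hr with compounds (up to 57.5 uM final), then stimulated with LPS (250 ng/mL final) plus ATP (1.25 mM final); secreted IL-1B measured by AlphaLISA after 16 hr, decreased signal indicating inhibition.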
DT40 TDP1 CPT: growth inhibition of DT40 Tdp1-/-;hTDP1 cells with camptothecin (screen for TDP1 inhibitors) | chicken DT40 Tdp1-/-;hTDP1 cells + 20 nM CPT, ATP luminescence, 48 h | Potency, µM (highest dose often 46.2 µM), for inactives: top-dose activity change, negative = growth inhibition, actives largely listed as inhibitors | actives 12% (n = 420,000); note: potency is the fitted concentration of half-maximal effect; % is set by controls: 0 for no effect and ±100 for the full control effect; nearly all actives have a fitted effect of over 55% in size
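Chicken DT40 Tdp1-/- cells complemented with human TDP1, 400 cells/well, exposed to compounds plus 20 nM camptothecin for at least 48 h at 37 C; viability read as ATP content by CellTiter-Glo luminescence.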
ClpP mod: qHTS Assay for Activators of ClpP | ATP-dependent Clp protease proteolytic subunit (Bacillus subtilis (strain 168)), P80244 | purified B. subtilis ClpP, FRET peptide cleavage, 20 min | Potency, µM (series often up to 57.5 µM), for the others: top-dose activity change, negative = active | actives 1.9% (n = 340,000) | AID 651965, 2013; active = well fitted falling curve with a large enough effect; inconclusive = small, poorly fitted or top-dose-only effect; inactive = no such curve, though single readings can be large or run the other way; note: potency is the fitted concentration of half-maximal effect; the source files actives as falling curves though it sought activators and does not explain the sign; nearly all actives have a fitted effect of over 65% in size
Target sequence (P80244 whole entry, looked up): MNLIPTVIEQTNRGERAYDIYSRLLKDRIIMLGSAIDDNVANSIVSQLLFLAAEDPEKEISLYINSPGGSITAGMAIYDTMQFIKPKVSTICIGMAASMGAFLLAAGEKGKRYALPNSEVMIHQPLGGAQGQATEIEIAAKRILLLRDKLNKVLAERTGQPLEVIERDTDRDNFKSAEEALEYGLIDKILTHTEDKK
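Purified B. subtilis ClpP, 10 microg/mL final in Tris/HCl pH8 with KCl, BSA, glycerol and Tween-20, cleaved an Abz/nitrotyrosine-quenched decapeptide. Fluorescence (ex 320, em 430) was read at 0 and 20 min at room temperature. Delta was normalized to 5.8 microM ADEP and DMSO/no-enzyme controls.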
DT40 TDP1 no CPT: qHTS for Inhibitors of human tyrosyl-DNA phosphodiesterase 1 (TDP1): qHTS in cells in absence of CPT. DT40 Tdp1-/- hTDP1 cells, no CPT, ATP luminescence, 48 h. Potency, µM (highest dose often 46.2 µM), inactives show at the highest dose activity change, negative = growth inhibition, actives largely listed as inhibitors. actives 15% (n = 420,000). AID 686978, 2013; note: potency is the fitted concentration of half-maximal effect; % is set by controls: 0 for no effect and ±100 for the full control effect; nearly all actives have a fitted effect of over 55% in size
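DT40 Tdp1-/-;hTDP1 cells, no CPT (DMSO vehicle only), 400 cells/well; compounds pin-transferred; ≥48 hr, 37 °C; CellTiter-Glo 30 min RT dark, luminescence read.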
D3 antag: antagonists of human D3 dopamine receptor | P35462 | D3R cells, DiscoveRx beta-arrestin luminescence, antagonist mode; stronger effect = lower value | max response, negative = inhibition, % | actives 2.5% (n = 360,000) | AID 652054; in the data active = max response below about -50%; inconclusive = no clear call, values can overlap the other calls; note: % is set by controls: 0 for no effect and ±100 for the full control effect
Target sequence (P35462 whole entry, looked up): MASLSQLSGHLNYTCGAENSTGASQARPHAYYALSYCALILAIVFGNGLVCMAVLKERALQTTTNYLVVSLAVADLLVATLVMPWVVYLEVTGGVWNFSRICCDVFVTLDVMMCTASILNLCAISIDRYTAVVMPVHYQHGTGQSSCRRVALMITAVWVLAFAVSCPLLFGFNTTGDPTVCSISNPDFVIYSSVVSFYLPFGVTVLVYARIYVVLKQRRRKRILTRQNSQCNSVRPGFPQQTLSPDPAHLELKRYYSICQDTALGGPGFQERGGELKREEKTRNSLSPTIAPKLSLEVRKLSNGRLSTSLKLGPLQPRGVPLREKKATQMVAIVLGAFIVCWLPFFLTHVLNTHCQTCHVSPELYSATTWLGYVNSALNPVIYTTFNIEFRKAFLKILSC
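Cells expressing the human receptor were seeded at 1500 cells/well, incubated overnight at 37 degrees C in 5% CO2, then exposed to library compounds with dopamine controls for 90 minutes at 37 degrees C before luminescent detection.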
D3 ag: activates the human D3 dopamine receptor. max activation, %. actives 0.58% (n = 410,000). P35462. D3R DiscoveRx beta-arrestin cells, luminescence, 90 min; in the data active = max activation above about 30%; note: 0% is about no effect
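Agonist-mode cell screen: cells plated at 1500/well and incubated overnight at 37 °C, then exposed to library compounds for 90 min at 37 °C. Detection reagent was added for 30–60 min at room temperature, and luminescence was read.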
An asterisk follows results filed as active; i = inactive; ? = inconclusive; / = no result shown. Unless noted, calls come from the whole dose curve; as a rule, active = well fitted inhibition curve with a large enough effect; inconclusive = small, poorly fitted or top-dose-only effect; inactive = flat fitted curve, though single readings scatter.

SMILES | IL1B secr inh | DT40 TDP1 CPT | ClpP mod | DT40 TDP1 no CPT | D3 antag | D3 ag
COc1ccc(C)c2sc(NC(=O)c3ccc(S(=O)(=O)N(C)C)cc3)nc12 | / | -28% | 5% | -24% | / | 6
Cc1ccc(NC(=O)CS(=O)CC(=O)NC(C)CCc2ccco2)cc1Cl (centres undefined) | 0 | -17% | 28µM* | ? | -30 | -5
CCCCCNC(=O)C(CCc1ccccc1)n1c(=O)c(-c2ccccc2)nc2ccccc21 (centres undefined) | 16 | 5.8µM* | ? | 5.8µM* | 13 | 5
C/C(CC(=O)Nc1cccnc1)=N\NC(=O)C(C)Oc1ccc(Cl)cc1Cl (centres undefined) | 7 | 9% | 0% | -20% | -16 | -21
COCCCNc1nc2nonc2nc1N1CCC(C(C)N2CCOCC2)CC1 (centres undefined) | 12 | 0% | / | 6% | 17 | -8
O=C(CCC1N=C2c3ccccc3N=C(SCc3ccccc3F)N2C1=O)NCc1ccccc1 (centres undefined) | / | ? | 4% | 18µM* | / | -8
COc1ccc(Nc2nn(-c3ccc(OC(F)(F)F)cc3)nc2C(C)=O)cc1 | / | -20% | 0% | -5% | / | 12
CC(C)CC(NC(N)=O)C(=O)OCC(=O)Nc1ccc(OC(F)F)cc1 (centres undefined) | -14 | 23µM* | / | ? | -10 | -1
CCCNC(=O)C1(C)CCCN(Cc2cccc3ccccc23)C1 (centres undefined) | -18 | ? | -1% | ? | -2 | 0
COc1ccc(Cl)cc1CC1(C)C(=O)Nc2ccc(S(=O)(=O)NC3CCCCC3)cc21 (centres undefined) | -9 | 23µM* | 0% | ? | 9 | 1
COc1ccc(N(CC(=O)N/N=C/c2ccccc2F)S(=O)(=O)c2ccccc2)cc1 | 12 | ? | 1% | -4% | 6 | -4
Cc1ccc(Cn2c(CO)cnc2SCC(=O)Nc2cccc(F)c2)cc1 | / | -16% | 0% | -5% | / | 6
Cc1ccc(Nc2nnc(SCC(=O)Nc3cccnc3Cl)s2)cc1C | ? | ? | 1% | ? | -19 | -5
O=c1[nH]c(-c2ccccc2)ncc1OCc1ccccc1 | -7 | 13µM* | 1% | -22% | 4 | 2
c1ccc(Nc2ncncc2-c2ccc3c(c2)OCO3)cc1 | / | -17% | / | -13% | / | /
O=C1CC(N2CCN(C(c3ccccc3)c3ccccc3)CC2)C(=O)N1Cc1ccc(N2CCCC2=O)cc1 (centres undefined) | 4 | -4% | 1% | 9% | 6 | 2
O=C(c1ccc(Cl)cc1)N1CCC(C(=O)N2CCN(c3ncccn3)CC2)CC1 | 14 | -27% | -11% | -14% | 26 | 6
CSc1ccc(CCNC(=O)c2cc(-c3ccccc3)c(N3CCOCC3)s2)cc1 | -12 | ? | / | 16µM* | -7 | -9
CC(C)(C)N1CSC(=S)N(Cc2ccccc2)C1 | 6 | 5.2µM* | 4% | 4.6µM* | 13 | 1
CCOc1ccc(Nc2c(S(=O)(=O)c3ccccc3)cnc3ccc(F)cc23)cc1 | / | ? | -3% | ? | / | -17
C/C(Cn1nnc([N+](=O)[O-])n1)=N\NC(=O)c1cccc(Cl)c1 | 31 | 16µM* | 0% | ? | -15 | 8
Clc1ccc(-c2ccc(SCc3ccccn3)nn2)cc1 | -7 | ? | 0% | -18% | 3 | -2
Nc1cccc(N2C(=O)c3cccc4c(N)ccc(c34)C2=O)c1 | -29 | -15% | -1% | ? | 20 | -1
COC(=O)N1C/C=C\C(c2ccc(OC)cc2)N(Cc2ccc(F)cc2)C(=O)C1 (centres undefined) | -6 | -19% | 1% | -8% | -18 | -9
O=C(Cn1c(=O)c2cccn2c2ccc(F)cc21)N1CCN(c2ccccc2F)CC1 | / | -19% | ? | -20% | / | -10
SMILES | IL1B secr inh | DT40 TDP1 CPT | ClpP mod | DT40 TDP1 no CPT | D3 antag | D3 ag
O=C1CCCC/C1=C\Nc1ccccc1C(=O)O | -7 | -16% | 32µM* | -17% | 2 | 5
O=C(Nc1ccc(F)c(Cl)c1)C1CCN(c2ncnc3c2nc2n3CCCCC2)CC1 | -20 | ? | / | 18µM* | -14 | 4
CSc1nc(-c2ccco2)cc(C(F)(F)F)c1C#N | 22 | -2% | -7% | 1% | 11 | 3
Cc1cc(C)cc(OCC(=O)Nc2nc(-c3cccnc3)cs2)c1 | 0 | 15µM* | 0% | 9.2µM* | -24 | 3
Cc1nc2cnc(N3CCNCC3)nc2n(-c2ccccc2)c1=O | / | -8% | / | 4% | / | /
O=C1Nc2cc(C(=O)NCCCN3CCOCC3)ccc2S/C1=C/c1ccccc1F | -25 | ? | -3% | ? | -16 | -12
CC(C)(C)C(=O)NC(=S)N1CCc2ccccc21 | 12 | -6% | 0% | -27% | -8 | 3
Cc1c(Cl)cccc1-n1ncc(C(=O)N2CCOCC2)c1C1CCN(C(=O)OC(C)(C)C)CC1 | / | ? | -1% | -17% | / | 10
CCn1c2c(c(=N)c3c1CCC3)CCCC2 | 40 | ? | / | 9.2µM* | 58 | -4
CCOC(=O)N1CCN(C(=O)CSc2nc3c([nH]c4ccccc43)c(=O)n2CCOC)CC1 | i | ? | -4% | 18µM* | 21 | 5
CCN1CCN(CC#CCOc2ccccc2OC)CC1 | -7 | 1% | -2% | -13% | -29 | -6
CCn1cc(C(=O)O)c(=O)c2cc(F)c(N3CCN(C(=S)NC(=O)c4ccccc4F)CC3)cc21 | -12 | -20% | / | 15µM* | -13 | -6
CC(=O)Cn1cnc2c(sc3nc(C)cc(C)c32)c1=O | -64* | 2% | / | ? | 7 | 1
COc1cc(CCC(=O)OCC(=O)Nc2ccc(F)c(F)c2F)cc(OC)c1OC | 38 | -14% | / | -24% | 5 | -8
CCC(C)(C)n1nnnc1C(c1ccccc1)N1CCN(Cc2ccccc2)CC1 (centres undefined) | -6 | 19% | / | 6% | -4 | 3
CCN(CC)c1cc(C)c2cc(NC(=O)/C=C/c3ccccc3OC(C)C)ccc2n1 | / | ? | 1% | 23µM* | / | -3
CC1CN(C(=O)c2ccccc2)c2ccccc2NC1=O (centres undefined) | 0 | -5% | 5% | 3% | 16 | 3
CCOc1ccccc1N=C1SCC(C)N1C(=O)C1CCN(c2ncnc3sc(C)c(C)c23)CC1 (centres undefined) | 0 | 21µM* | -2% | 15µM* | 12 | 0
O=C(Nc1ccc(OC(F)F)cc1)c1nc(SCc2ccccc2F)ncc1Cl | / | ? | -1% | 13µM* | / | /
COc1ccc(NC(=O)C2(C)Cc3c(-c4cccc(C(N)=O)c4)ccnc3O2)cc1 (centres undefined) | -6 | 3.7µM* | 0% | 3.7µM* | 9 | -7
Cc1ccc(Cn2c(CO)cnc2SCC(=O)Nc2ccc(C)c(Cl)c2)cc1 | / | 18µM* | 0% | 23µM* | / | 0
